Sampled rows, rich in hits. Any-hit rate of the full collection: about 2.1%.
eIF4H inh = human eIF4H binding inhibitors, primary screen, translation initiation inhibitor project, biochemical, uHTS, fluorescence polarization | Eukaryotic translation initiation factor 4H (Homo sapiens), Q15056 | AID 2012, 2009 | 0.94% of 290,000 active | inhibition, % at 35 µM | eIF4H fluorescence polarization binding assay;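 further: calls also rest on retests at 20 µM and on dose response follow-up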
PABP FP inh = PABP poly(A) RNA binding inhibitors, primary screen, biochemical, fluorescence polarization, uHTS; Polyadenylate-binding protein 1 (Homo sapiens), P11940; inhibition, % at 35 µM; 1% of 290,000 active; AID 2014, 2009;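 further: calls also rest on retests at 20 µM and on dose response follow-up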
PABP1 MLLE inh = inhibitors of PABP1 MLLE–PAM2 peptide binding, primary screen, biochemical, fluorescence polarization, FITC-PAM2, GST-MLLE. inhibition, % at 20 µM. 0.36% of 360,000 active. AID 588489, 2011; in the data active means inhibition above about 35%, passing the limit was not always enough;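 further: plate controls were DMSO wells with GST-MLLE for no effect and wells lacking GST-MLLE protein for full effect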
NRP1-CendR mod = modulators of CendR peptide binding to NRP-1, primary screen, biochemical, fluorescence polarization, uHTS; FAM-RPARPAR peptide binding to NRP-1; inhibition, % at 25 µM; 0.85% of 360,000 active;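 active means inhibition or corrected inhibition above about 18%, plus a signal ratio from 0.5 to 1.5, limit read from the data, passing the limit was not always enough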
Active calls of the source: *; i = inactive; u = inconclusive; x = no result shown; + = active, no number. Unless noted, how the calls were made is not given here.

SMILES | eIF4H inh | PABP FP inh | PABP1 MLLE inh | NRP1-CendR mod
O=c1[nH]c2ccccc2n1C1CCN(Cc2ccc(-c3[nH]c4cc5ncnc5cc4nc3-c3ccccc3)cc2)CC1 | x | x | x | -17
CN1CCN(c2nc3ccccn3c(=O)c2C=C2C(=O)N(C)C(=O)N(C)C2=O)CC1 | u | 120* | 2 | 6
Cc1cc(/C=C2/C(=O)NC(=O)N(C)C2=O)c(C)n1-c1ccccc1 | 69 | 65* | -12 | 0
O=C1C=C(N2CC2)c2ccccc2C1=O | x | x | 35 | 25*
Cc1cc2c(C(F)(F)F)cc(=O)oc2c2c1NCCC2 | u | u | 41 | -7
C[C@H]1COc2cccc(N3CCN(C)CC3)c2S(=O)(=O)N1 | x | x | x | -1
COc1ccc(OC)c(N=Cc2c(O)n(Cc3ccccc3)c(=S)[nH]c2=O)c1 | 35* | 58* | -30 | 103
CN1C(=O)C(=Cc2ccc(-c3cccc(Cl)c3)o2)C(=O)N(C)C1=O | 62 | -4 | x | x
CNC(=O)CSP(=S)(OC)OC | x | x | 40* | -10
COC(=O)C1=C(c2ccc(F)cc2F)C[C@@H]2CC[C@H]1N2C(=O)N1CCCCC1 | x | x | -9 | 22*
O=[N+]([O-])c1cc2c(cc1CNCCc1ccc3c(c1)OCO3)OCO2 | 33 | -5 | -11 | 37*
CN1C(CC(O)c2ccccc2)CCCC1CC(O)c1ccccc1 (stereo unspecified) | x | x | -7 | 13
Cc1cc(CN(C)C)c(OC(=O)N(C)C)cc1C | -6 | -6 | -14 | -1
COc1nc2ccccc2nc1N1CC1 | x | x | 4 | 11
Cc1cc(C=C2C(=O)NC(=S)NC2=O)c(C)n1-c1ccc2c(c1)OCO2 | 92 | 8.9* | -57 | -42
CN(C)P(=NC(=S)c1cccn1C)(N(C)C)N(C)C | 5 | -2 | 37* | 10
O=C(/C=C/c1ccccc1)NC(=S)N1C[C@H]2C[C@H](C1)c1cccc(=O)n1C2 | -2 | 2 | 29 | -23
C=CCN1C(=O)/C(=C/c2cc(C)n(-c3ccccn3)c2C)C(=O)NC1=S | u | + | -14 | -10
CC1(C(=O)O)CCCC2(C)c3cc(O)ccc3CCC12 (stereo unspecified) | x | x | 5 | 34*
CCC1C2Cc3ccc(O)cc3C1(CC)CCN2C (stereo unspecified) | x | x | 0 | 32*
Cc1nn(Cc2ccccc2)c(Cl)c1C(=O)OCC(=O)NCC1CCCO1 (stereo unspecified) | 20 | -11 | -2 | 8
COc1ccc(/C=C2/C(=O)NC(=O)N(c3ccc(C)c(C)c3)C2=O)cc1CN1C(=O)c2ccccc2C1=O | 50* | + | 27 | -70
Cc1cc(/C=C2\C(=O)NC(=O)N(c3ccc(Cl)cc3)C2=O)c(C)n1C | 55 | 31 | -25 | -45
CCOC(=O)C1CCN(C=C2C(=O)N(C)C(=S)N(C)C2=O)CC1 | 16 | 0 | 4 | -20
O=C1c2ccccc2-c2cccc3cccc1c23 | x | x | 55* | -5
SMILES | eIF4H inh | PABP FP inh | PABP1 MLLE inh | NRP1-CendR mod
COc1ccc(C2C3C=CC(C3)C2C(=O)O)cc1 (stereo unspecified) | x | x | 3 | -12
Cn1c[n+](C)cc1C(O)c1ccccc1 (stereo unspecified) | 7 | 65* | -140 | 10
CC(C)N1CC=C(c2c[nH]c3ccccc23)CC1 | -1 | -1 | -2 | 10
CCOC(=O)c1ccccc1C(=O)OCC | x | x | 82 | 44*
Cc1cc(/C=C2\C(=O)NC(=O)N(c3ccc(F)cc3)C2=O)c(C)n1-c1cccc(C(=O)O)c1 | 70 | 31* | -6 | -57
O=c1[nH]c(=S)[nH]c(O)c1N=Nc1ccc2c(c1)OCO2 | 53* | -4 | -34 | -85
COc1ccc(OC(=O)N(C)C)c(CN(C)C)c1 | -8 | -11 | -13 | 27*
CCOC(=O)C1SC2(C(F)(F)F)CC1(O)c1c(C)cc(C)nc1O2 (stereo unspecified) | -7 | -7 | 60* | 8
Cc1ccc(/C=C2/C(=O)NC(=O)N(C)C2=O)cc1 | u | + | 15 | 9
CN1CC[C@@]23CCCC[C@@H]2[C@@H]1Cc1ccc(O)cc13 | -4 | -4 | -2 | -4
COc1ccc(C(=O)OC2CC[C@@]3(C)C4CCC5[C@]6(O)CC(O)[C@@]7(O)C(CN8CC(C)CCC8[C@@]7(C)O)[C@]6(O)C[C@@]53O[C@]24O)cc1OC (stereo partly specified) | 0 | 4 | 4 | -3
c1ccc2[nH]c(CCN3CCCCC3)nc2c1 | x | x | 8 | 17
COP(=S)(OC)Oc1ccc(Sc2ccc(OP(=S)(OC)OC)cc2)cc1 | x | x | 36* | 2
COc1cccc(N2C(=O)CC(=O)NC2=O)c1 | 77* | 76* | -15 | -8
CN1C(=O)C(=Cc2sc(=O)n(-c3ccccc3)c2N2CCCCC2)C(=O)N(C)C1=O | u | u | -153 | -63
CC(C)(C)N(NC(=O)c1ccccc1)C(=O)c1ccccc1 | -6 | -15 | 0 | 7
CCN(CC)C(=O)c1ccc(NC(=O)COc2ccc([N+](=O)[O-])cc2Cl)cc1 | 2 | -3 | 3 | 31*
CCCCC(=O)N/N=C/c1c(O)n(Cc2ccco2)c(=O)[nH]c1=O | 86 | 20* | -35 | -46
O=C1C=C2c3ccccc3CC(C(=O)O)C2CC1 (stereo unspecified) | x | x | -9 | 12
O=S1(=O)N(CCN2CC=C(c3c[nH]c4cc(F)ccc34)CC2)c2cccc3c2N1CCC3 | x | x | -15 | -16
CC/C(=N\Nc1ccccc1)c1c(O)[nH]c(=O)[nH]c1=O | 5 | 2 | -122 | -4
c1ccc2oc(-c3ccc4c(c3)CNCc3cnnn3-4)cc2c1 | x | x | 3 | 15
Nc1ncc2[nH]cnc2n1 | x | x | 0 | 3
CC1(C)CN=C(Nc2ccc(F)c(Cl)c2)S1 | -8 | 0 | -3 | 27*
CC1=CC(C)C(COC(N)=O)(COC(N)=O)C(C)C1 (stereo unspecified) | -3 | 7 | 2 | 11
SMILES | eIF4H inh | PABP FP inh | PABP1 MLLE inh | NRP1-CendR mod
CC(C)CC1(CCc2ccccc2)C(=O)NC(=O)NC1=O | x | x | -1 | -2
c1ccc(P(c2ccccc2)c2ccccn2)cc1 | -3 | -2 | 39* | -1
COc1ccc2c(c1)NP(=S)(Oc1ccccc1)N2 (stereo unspecified) | 89* | 62* | 32 | 6
Cc1cc(/C=C2\C(=O)NC(=O)N(c3ccccc3)C2=O)c(C)n1-c1ccc(C(=O)O)c(Cl)c1 | 100 | 31* | 10 | -38
Cc1ccc(Oc2cc(NN3CCCCC3)c([N+](=O)[O-])cc2[N+](=O)[O-])c([N+](=O)[O-])c1 | 10 | 4 | -10 | -8
CC(=O)Nc1ccc(N=Cc2c(O)n(Cc3ccco3)c(=O)[nH]c2=O)cc1 | 68 | 8 | 18 | -14
Cc1ccc(N2C(=O)NC(=O)/C(=C\c3cnc(-c4ccccc4)nc3)C2=O)cc1 | 58* | -6 | -2 | -14
COC(=O)C1=C(c2ccc(F)cc2F)C[C@@H]2CC[C@H]1N2C(=O)N1CCOCC1 | x | x | -1 | 16
COc1cc(OC)cc(C(=O)NC(=S)N2C[C@H]3C[C@H](C2)c2cccc(=O)n2C3)c1 | 4 | -5 | 35 | 13
O=C(N/N=C/c1c(O)n(Cc2ccco2)c(=O)[nH]c1=O)c1ccccc1O | 53* | 26 | -57 | -93

Source: PubChem (Sanford-Burnham Center for Chemical Genomics)
